D3 antag: D3 dopamine receptor (human) antagonism | 2.5% of 360,000 active | max response, negative = inhibition, % | D3R cells, DiscoveRx beta-arrestin luminescence, antagonist mode; hits give low values; in the data active means max response below about -50%; inconclusive means no clear call, values can overlap the other calls; further: on the % scale 0 is the no-effect control and ±100 the full control effect
Target sequence (P35462 whole entry, looked up): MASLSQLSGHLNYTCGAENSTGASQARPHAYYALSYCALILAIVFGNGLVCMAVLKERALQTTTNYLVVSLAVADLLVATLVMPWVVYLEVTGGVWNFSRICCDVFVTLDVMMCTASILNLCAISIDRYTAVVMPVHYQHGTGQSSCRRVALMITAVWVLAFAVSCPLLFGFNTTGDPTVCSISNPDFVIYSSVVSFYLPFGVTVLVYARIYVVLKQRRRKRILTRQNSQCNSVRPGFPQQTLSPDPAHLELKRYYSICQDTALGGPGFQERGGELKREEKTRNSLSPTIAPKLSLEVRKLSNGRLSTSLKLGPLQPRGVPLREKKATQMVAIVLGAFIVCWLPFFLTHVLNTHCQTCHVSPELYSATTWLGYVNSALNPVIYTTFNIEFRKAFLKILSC
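Cells plated overnight at 1500 cells/well, then exposed to library compounds with dopamine controls for 90 minutes at 37 degrees C. DiscoveRx reagent added for 30–60 minutes at room temperature; luminescence read, quantitative HTS format.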
DRD3 agonist: activates the human D3 dopamine receptor; AID 652048; P35462; 0.58% of 410,000 active; D3R DiscoveRx beta-arrestin cells, luminescence, 90 min; max activation, %; in the data active means max activation above about 30%; further: 0% is about no effect
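Agonist mode: compounds and dopamine controls were applied to plated cells for 90 min at 37 degrees C after an overnight attachment at 1500 cells/well. Luminescent read-out followed 30 - 60 minutes at room temperature with DiscoveRx detection reagent.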
KB-3-1 cytotox: KB-3-1 parental cell cytotoxicity. Potency, µM (highest dose often 46.1 µM), hits mostly cytotoxic. KB-3-1 viability, CellTiter-Glo ATP luminescence, 72 h. 1.4% of 400,000 active; further: potency means the concentration at half of the fitted maximal effect; on the % scale 0 is the no-effect control and ±100 the full control effect; nearly all actives have a fitted effect of over 60% in size
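Screening of KB-3-1 cells (DMEM, 10% FBS, phenol-red free) ran from lowest to highest compound concentration; after 72 h at 37 °C viability was read luminescently and curves fitted.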
SW480 rereplic: induces DNA re-replication in SW480 colon adenocarcinoma cells. SW480 DNA re-replication, Hoechst DNA content imaging, 48 h. Potency, µM (series often up to 46.1 µM), for the others: at the highest dose re-replication activation, hits mostly activators. 1.8% of 340,000 active. AID 624297; further: potency means the concentration at half of the fitted maximal effect; % of control where 0% means no effect; nearly all actives have a fitted effect of over 55% in size
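Per well, 250 cells were exposed to pinned compound for 48 hr. Nuclear DNA was visualised with Hoechst (40 min, 37 C) and total object intensity recorded by fluorescence scanning.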
MCF10A rereplic: DNA re-replication induction in MCF 10a cells. AID 624296. 2.9% of 350,000 active. MCF 10A DNA re-replication, Hoechst nuclear intensity, 48 h. Potency, µM (series often up to 46.1 µM), for inactives: top-dose activity, positive = re-replication, actives largely listed as activators; further: potency means the concentration at half of the fitted maximal effect; % of control where 0% means no effect; nearly all actives have a fitted effect of over 50% in size
KB-V1 MDR tox: kills drug-selected multidrug resistant KB-V1 cells. KB-V1 MDR cells viability, CellTiter-Glo, 72 h. Potency, µM (top dose mostly 46.1 µM), usual class: cytotoxic. 3.4% of 400,000 active. AID 1347076; further: potency means the concentration at half of the fitted maximal effect; on the % scale 0 is the no-effect control and ±100 the full control effect; nearly all actives have a fitted effect of over 60% in size
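Cells of the MDR subline KB-V1 are plated, dosed with compound at multiple concentrations, and incubated 72 h at 37 degrees C; CellTiter-Glo is then added and luminescence read after 10 min.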
* marks the source's active call; other numbers are inactive results; i = inactive; ? = inconclusive; nt = no result shown; [ ] = remark or other dose. In the library only some 8.9% were active in any assay of this set; here they are far more common. Unless noted, the call rests on the fitted dose curve; in most records, active means well fitted curve in the direction sought with a large enough effect; inconclusive means small, poorly fitted or top-dose-only effect, or another doubt; inactive means no such curve, though single readings can be large; an effect the other way counts as inactive or inconclusive.

SMILES	D3 antag	DRD3 agonist	KB-3-1 cytotox	SW480 rereplic	MCF10A rereplic	KB-V1 MDR tox
CC(=O)NS(=O)(=O)c1ccc(NC(=S)NC(=O)c2ccco2)cc1	-109.5*	-8.5	i	0.9%[9.22 µM]	-10.7%	i
Cc1cccc(/N=C/c2c(O)[nH]c3ccccc23)n1	-29.5	-0.5	i	-7.7%	29.8%	i
Cc1ccc(CNC(=O)C2(NC(=O)Nc3ccc(C)cc3)CCCCC2)cc1	7.1	10.0	i	16.4µM*	-3.3%	?
COc1ccc(/C=N/NC(=O)c2cccc(COCC(F)(F)C(F)F)c2)cc1	-17.3	-16.7	i	-79.7%	11.6%	23.1µM*
Cc1nc(NC(=O)c2ccc(F)cc2)sc1C(=O)Nc1ccc2c(c1)CCC2	-23.4	-13.9	i	?	-7.9%	i
Cc1ccc(SCC(=O)NNC(=O)c2ccccc2)cc1C	-69.9*	-16.3	i	-0.2%	6.6%	i
N#Cc1c(-c2ccccc2)cc(-c2ccccc2)nc1SCC(O)CS(=O)(=O)Cc1ccc(Cl)cc1 (configuration not stated)	nt	-8.2	i	nt	nt	i
CCC1(C)Cc2c(C#N)c(SC)nc(N3CCOCC3)c2CO1 (configuration not stated)	19.1	7.4	i	-2.3%	-2.0%	i
COc1ccc(C2=NN(C(=O)CSc3nc(=O)n4cc(C)ccc4n3)C(c3ccc(C)cc3)C2)cc1 (configuration not stated)	-27.2	-19.9	i	1.4%	-6.4%	i
O=C(NCCC1=CCCCC1)c1coc(=O)c(Br)c1	?	-1.5	?	9.2µM*	11.6µM*	?
Cc1ccc2oc(=O)c(S(=O)(=O)c3ccc(F)cc3)cc2c1	nt	-0.5	i	nt	nt	i
O=C(NCC(c1cccs1)N1CCOCC1)c1cc2ccccc2oc1=O (configuration not stated)	-16.1	2.5	i	-57.3%	11.2%	?
COC(=O)CCN1CCC2CC1c1cc(N3CCCCC3)ccc12 (configuration not stated)	?	-15.5	i	nt	nt	i
Cc1nn(CCCC(=O)NCc2ccc(Cl)cc2)c(C)c1[N+](=O)[O-]	-6.1	-4.1	i	-204.6%	-4.8%	23.1µM*
Cc1ccc2cccc(OCCCOc3ccccc3F)c2n1	7.6	-2.7	i	?	13µM*	i
O=C(NC1CCCc2ccccc21)c1ccccc1 (configuration not stated)	9.5	7.4	i	11.7%	0.6%	i
NC(=S)N/N=C/c1c(O)ccc2ccccc12	10.5	6.0	1.64µM*	?	?	?
COc1ccccc1N1CCN(S(=O)(=O)c2c(C)nc3sccn3c2=O)CC1	nt	3.0	i	nt	nt	?
Cc1ccc(NC(=O)Cn2nc(C)c([N+](=O)[O-])c2C)cc1Cl	-55.3*	-13.9	i	-0.8%	-1.5%	i
CC(C)NC(=O)c1cc2c(Cl)nc3ccccc3c2s1	nt	3.9	i	nt	nt	i
Cc1nc(C)c(-c2csc(Nc3cccnc3)n2)s1	-22.7	0.1	i	-2.8%	-5.8%	3.26µM*
O=C(Oc1cccc(/C=N/Nc2nc(Nc3ccccc3)nc(N3CCOCC3)n2)c1)c1ccco1	-15.1	4.4	i	?	?	14.6µM*
CC(C)Oc1ccc(/C=N/NC(N)=S)cc1	10.6	3.8	?	?	?	14.6µM*
COc1ccc(-c2cc(C(F)(F)F)nc(SCC(=O)NCc3cccs3)n2)cc1	-15.7	-27.6	i	-6.9%	21.7%	18.4µM*
COc1cccc(CC(=O)N2CCC(n3nccc3NC(=O)C3CCOC3)CC2)c1 (configuration not stated)	-1.5	-0.2	i	-8.4%	-4.0%	i
SMILES	D3 antag	DRD3 agonist	KB-3-1 cytotox	SW480 rereplic	MCF10A rereplic	KB-V1 MDR tox
CCCc1c(NC(=O)Nc2ccc(Cl)cc2Cl)cnn1-c1ccccc1	-15.8	16.2	?	14.6µM*	?	?
CN(C)c1ccc(CCc2ccnc3ccccc23)cc1	nt	nt	i	nt	nt	i
O=C1C(Cl)=C(N2CCOCC2)C(=O)N1CCc1ccccc1	-28.1	2.2	i	-10.2%	13.0%	14.6µM*
C=C1C(=O)[C@]23C[C@H]1CCC2[C@@]1(C)C(C[C@@H]3O)[C@](C)(C(=O)OC)CC[C@@H]1OC(C)=O (some centres not stated)	-132.5*	-26.9	?	nt	nt	16.4µM*
Cc1ccc(C(=O)Nc2ccc3c(c2)CCC3)o1	22.6	0.0	i	0.3%	-4.2%	?
O=C(c1cc2ccccc2o1)N1CCN(Cc2ccc3c(c2)OCO3)CC1	-104.4*	-19.9	i	15.0%	19.0%	i
COc1ccc(NS(=O)(=O)c2ccc3[nH]c4c(c3c2)CCCC4)c(OC)c1	nt	-4.4	i	nt	nt	i
COC(=O)c1ccsc1NC(=O)CN1CCN(Cc2ccc3c(c2)OCO3)CC1	?	-30.9	i	0.1%	24.1%	16.4µM*
O=C(NCCO)C(=O)c1c(-c2ccc(Cl)cc2)cc2ccccn12	4.4	0.2	i	-7.0%	1.5%	i
Fc1ccc(-n2cc(CNCCc3cccnc3)c(-c3ccccc3Cl)n2)cc1	-69.9*	-4.2	?	-4.8%	15.8%	?
O=C(NN1C(=O)/C(=C/c2cccnc2)SC1=S)C(c1ccccc1)c1ccccc1	-15.8	6.8	?	7.9%	13µM*	i
Cc1ccc(Oc2nc3c(c(=O)n(Cc4ccccc4Cl)c(=O)n3C)n2C)cc1C	nt	7.8	i	nt	nt	i
N#C/C(=C/c1cccc(C(F)(F)F)c1)c1nc(CCN2C(=O)c3ccccc3C2=O)cs1	-10.8	-7.1	i	-3.6%	5.6%	20.6µM*
COc1ccccc1-c1cc(C(=O)NCc2ccc(F)cc2)no1	?	-28.8	i	14.2%	?	16.4µM*
NC(=O)c1cccc(-c2ccnc3c2CC(C(=O)NCc2ccccc2)O3)c1 (configuration not stated)	-21.0	-22.5	3.66µM*	nt	nt	i
COc1ccc(C(C)NC(=O)C2CCN(CCOc3ccc(Cl)cc3Cl)CC2)cc1OC (configuration not stated)	-91.9*	-4.0	?	nt	nt	?
O=C1NC2CCCCN2C12CCN(CCCN1c3ccccc3CCc3ccc(Cl)cc31)CC2 (configuration not stated)	nt	-26.1	nt	nt	nt	nt
